Laboratory results published in PubChem BioAssay (NCATS).
Values joined by “and” are separate entries in the source; they are usually repeats but may differ in a detail not shown here. Equal entries are not always repeated. Results filed as inconclusive are left out. Active and inactive are the calls of the source. Unless noted, calls follow the shape of the dose curve; as a rule, active = well fitted curve in the direction sought with a large enough effect; inconclusive = small, poorly fitted or top-dose-only effect, or another doubt; inactive = no such curve, though single readings can be large; an effect the other way counts as inactive or inconclusive.

Key:
[1] = Cell Viability - HepG2 (AID 433; calls by dose curve;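 also: potency is read from the fitted curve at half-maximal effect; potency for ATP loss meaning cytotoxicity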); settings: qHTS
Method in brief: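 HepG2 cells, 1500 per well, treated 40 hr at 37 °C in complete medium; viability from intracellular ATP by CellTiter-Glo luminescence. Normalized to DMSO and 100 uM tamoxifen; AC50 from Hill fit of qHTS concentration-response.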

[2] = Cell Viability - MRC5 (AID 434; calls by dose curve;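 also: potency is read from the fitted curve at half-maximal effect; potency reflects cytotoxicity seen as loss of intracellular ATP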); settings: MRC5 lung fibroblast viability, qHTS
Method in brief: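 Decrease in intracellular ATP, quantified by luciferase light output, reflects compound toxicity toward MRC5 cells exposed for 40 hr in complete culture medium. Concentration-response curves, scaled between DMSO and 100 uM tamoxifen, gave AC50 values.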

[3] = Cell Viability - HUV-EC-C (AID 542); settings: HUV-EC-C endothelial cell viability, qHTS; series mostly up to 92.2 µM; also: % is scaled to controls: 0 for no effect and ±100 for the full control effect; nearly all actives have a fitted effect of over 35% in size
Method in brief: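 Concentration-dependent ATP loss in HUV-EC-C cells is the measure. Exposure lasts 40 hr at 37 °C; luminescence follows CellTiter-Glo addition, and Hill fits give AC50.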

[4] = Cell Viability - Renal Proximal Tubule (AID 545); settings: renal proximal tubule cells viability, at 91.7 µM (top of the series);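 also: 0% = DMSO only and -100% = 100 µM tamoxifen; nearly all actives have a fitted effect of over 40% in size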
Method in brief: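 Rat renal proximal tubule primary cells, 1000/well, exposed to compounds for 40 hr at 37 °C in complete medium; cellular ATP read by CellTiter-Glo luminescence. AC50 from concentration-response fitted with standard Hill equation.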

[5] = Cellular Toxicity (caspase-3) Renal Proximal Tubule (AID 667); settings: renal proximal tubule cells, at 91.7 µM (top of the series);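 also: cells exposed to compound for 16 hours at 37 °C before detection; 0% = DMSO basal and 100% = 10 µM staurosporine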
Method in brief: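 Freshly isolated primary rat kidney proximal tubule cells, 1000/well, treated 16 hr at 37 °C, then Caspase-Glo 3/7 luminescence after 1 hr. Normalized to DMSO and 10 uM staurosporine; AC50 from Hill fit.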

[6] = Confirmation and Secondary Assay for Modulators of Hemoglobin Beta Chain Splicing at IVS2 705 locus (AID 930); settings: HeLa EGFP-705 splicing reporter, GFP fluorescence, 48 h; series mostly up to 46.1 µM;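 also: HeLa cells stably expressing the EGFP-705 splicing reporter; GFP fluorescence per well restored by corrected splicing of the IVS2-705 intron in EGFP; % of control where 0% means no effect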
Method in brief: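 Stable HeLa line with EGFP disrupted by mutant beta-globin intron 2 (705). Overnight attachment, then 2 days of compound at 37C, 5% CO2. Signal: peak GFP intensity summed over objects 5-250 µm.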

[7] = qHTS Assay for Identification of Small Molecule Inducers of Hypoxia Response (AID 2120; active = well fitted curve in the direction sought with a large enough effect in the signal ratio, with a control signal flat, not every such curve was filed as active; the % refers to the signal ratio; also: 0% is about no effect); settings: hypoxia response reporter cells, beta-lactamase ratio readout; series mostly up to 104 µM
Method in brief: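 HRE-bla ME-180, 2500 cells/well, 0.5% dialyzed FBS medium; cpd titration, 17 h 37 degrees C; CCF4 2.5 h RT; Ex 405, Em 460/530 ratio -> %Activity, AC50.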

[8] = molecular target: Retinoic acid receptor RXR-alpha (Homo sapiens) (UniProt P19793); experiment: qHTS assay for small molecule antagonists of retinoid X receptor alpha signaling (AID 588546; active = well fitted inhibition curve with a large enough effect in the signal ratio, with a control signal flat, not every such curve was filed as active; the % refers to the signal ratio;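 also: cells stimulated with 9-cis-retinoic acid as agonist; % is scaled to controls: 0 for no effect and ±100 for the full control effect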); settings: HEK293T RXRa-UAS-bla, beta-lactamase ratio, antagonist mode
Method in brief: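 Beta-lactamase reporter inhibition, read as CCF4 fluorescence ratio (ex 405, em 460/530 nm) after 2 h at RT. HEK293T UAS-bla cells, 2500/well, were stimulated with 9-cis-RA at 500 or 100 nM final alongside test compound for 18 h at 37 C.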

[9] = qHTS assay for small molecule activators of the p53 signaling pathway (AID 651743; active = well fitted activation curve with a large enough effect in the signal ratio, not every such curve was filed as active; the % refers to the signal ratio; also: % of control where 0% means no effect); settings: HCT-116 p53RE-bla, beta-lactamase FRET ratio, 16 h; activation: stronger effect = higher value
Method in brief: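 Here HCT-116 cells with an integrated p53-responsive beta-lactamase gene were incubated with compounds (16 hours, 37 C) after a 5-hour plating period; beta-lactamase activity was detected as fluorescence intensity via B/G FRET substrate.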

[10] = qHTS assay for small molecule agonists of the antioxidant response element (ARE) signaling pathway measured by Nrf2-dependant transcriptional activity - cell viability counter screen (AID 720653; active = well fitted curve in the direction sought with a large enough effect in the repeat runs; an effect the other way counts as inactive or inconclusive; also: % is scaled to controls: 0 for no effect and ±100 for the full control effect); settings: ARE-bla HepG2 viability, CellTiter-Glo ATP luminescence, 16 h; stronger effect = lower value
Method in brief: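 ARE-bla HepG2 cells (2,000/well) rested 5 hrs at 37C/5% CO2, then exposed to compounds in DMSO for 16 hrs. Viability was read in the same wells as intracellular ATP by luminescence, 30 min at room temperature after reagent addition.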

[11] = qHTS assay for cell viability of HEK293 cells (AID 743288); settings: ATP luminescence (CellTiter-Glo), 18 h; max response: stronger effect = lower value; also: % is scaled to controls: 0 for no effect and ±100 for the full control effect; nearly all actives have a fitted effect of over 50% in size
Method in brief: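 Steps: plate 2,000 parental HEK293 cells per well; incubate ≥5 h, 37 C; add compounds in DMSO; incubate 18 h, 37 C; add CellTiter-Glo; wait 30 min at room temperature; read luminescence.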

[12] = molecular target: Guanine nucleotide-binding protein G(i) subunit alpha-1 (Homo sapiens) (UniProt P63096); experiment: qHTS Assay for Inhibitors of RGS12 GoLoco Motif Activity (Green Fluorophore) (AID 879); settings: Galphai1/FITC-RGS12 GoLoco peptide, fluorescence polarization; series mostly up to 57.1 µM;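 also: 0% = labeled peptide with Gαi1 and full inhibition = labeled peptide alone without protein; negative values mean loss of peptide binding seen as reduced polarization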
Method in brief: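 A drop in FITC polarization marked displacement of the FITC-tagged RGS12 GoLoco peptide (10 nM) from Gαi1 (50 nM). Compounds were incubated 10 min at room temperature in Tris pH 7.5 buffer containing 150 mM NaCl, 0.1 mM GDP and 0.05% NP40; unlabeled peptide titration served as control.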

[13] = qHTS Assay for Identification of Small Molecule Agonists for Thrombopoietin (TPO) Signaling Pathway (AID 917); settings: TPO signaling pathway reporter cells, agonist qHTS; series mostly up to 38.5 µM; also: % is scaled to controls: 0 for no effect and ±100 for the full control effect
Method in brief: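 Stimulation at the TPO EC50 (26 pM final) was used to detect activators. Ba/F3 mouse cells bearing human TPO receptor and a luciferase reporter under the Glycoprotein IIb promoter were exposed to compounds for 24 hrs at 37 C.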

[14] = molecular target: Muscarinic acetylcholine receptor M1 (Rattus norvegicus) (UniProt P08482); experiment: qHTS Assay for Antagonists of Acetylcholine Muscarinic M1 Receptor: Measurement of IP-One Response (AID 944); settings: CHO-M1 cells, IP-One HTRF, antagonist mode; series mostly up to 46.1 µM; also: nearly all actives have a fitted effect of over 75% in size
Method in brief: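 Antagonism was measured as loss of carbachol-driven (EC80) IP1 accumulation in CHO cells carrying rat M1, using a homogeneous IP-One TR-FRET kit read at 620 and 665 nm.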

[15] = molecular target: Pyruvate kinase (Leishmania mexicana) (UniProt Q27686); experiment: qHTS Validation Assay for Inhibitors of Leishmania Mexicana Pyruvate Kinase (AID 945);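 also: 0% = DMSO only neutral control wells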; settings: purified L. mexicana pyruvate kinase, enzyme activity, E451W mutant enzyme; series mostly up to 57.5 µM
Method in brief: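 Mutant LmPYK (E451W), 0.2 nM, plus 0.5 mM PEP and 0.1 mM ADP in 50 mM imidazole pH 7.2 containing 0.01% Tween 20 and 0.05% BSA. Incubated 1 h at room temperature; luminescence via PKLight, normalized to DMSO.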

[16] = molecular target: Pyruvate kinase PKM (Homo sapiens) (UniProt P14618); experiment: qHTS Assay for Activators of Human Muscle Pyruvate Kinase (AID 954; active = well fitted curve in the direction sought with a large enough effect, not every such curve was filed as active;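 also: 0% = uninhibited enzyme and -100% = no enzyme or full thiadiazolimine inhibition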); settings: purified human muscle pyruvate kinase, luciferase-coupled luminescence, 1 h; series mostly up to 57.5 µM
Method in brief: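 Compound pinned into substrate mix (0.5 mM PEP, 0.1 mM ADP), then 0.1 nM PKM2 added; 1 h, RT. Stop/detection luciferase reagent added, luminescence read. Normalized to no-inhibition and no-enzyme or reference-inhibitor controls.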

[17] = molecular target: Alpha-galactosidase (Coffea arabica) (UniProt Q42656); experiment: Counterscreen for Glucocerebrosidase Inhibitors: qHTS Assay for Coffee Bean alpha-Galactosidase at pH 4.5 (AID 957); settings: purified coffee bean alpha-galactosidase, fluorogenic substrate; series mostly up to 76.9 µM;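 also: plate controls were enzyme alone for no effect and no enzyme for full effect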
Method in brief: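 Quantitative HTS of compounds (0.7 nM to 77 uM) against coffee bean alpha-galactosidase at pH 4.5, measuring 4-methylumbelliferone fluorescence released from 80 uM substrate.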

[18] = molecular target: alpha-glucosidase (Oryza sativa, rice) (UniProt Q653V4); experiment: Counterscreen for Glucocerebrosidase Inhibitors: qHTS Assay for Rice alpha-Glucosidase at pH 5.0 (AID 997); settings: rice alpha-glucosidase enzyme activity; series mostly up to 76.9 µM;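 also: 0% = full activity with enzyme and -100% = basal without enzyme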
Method in brief: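 Endpoint fluorogenic assay at pH 5.0: compounds (0.7 nM to 77 uM) titrated against 4 nM rice enzyme and 400 uM 4-MU-alpha-glucoside for 20 min at room temperature; NaOH/glycine stop, read ex 365/em 440 nm, Hill-fitted AC50.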

[19] = molecular target: Alpha-galactosidase (Coffea arabica) (UniProt Q42656); experiment: Counterscreen for Glucocerebrosidase Inhibitors: qHTS Assay for Coffee Bean alpha-Galactosidase at pH 5.9 (AID 998); settings: coffee bean alpha-galactosidase enzyme assay; series mostly up to 76.9 µM;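 also: plate controls were uninhibited enzyme for no effect and no-enzyme basal signal for full effect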
Method in brief: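 In 50 mM citric acid pH 5.9 with 0.005% Tween-20, coffee bean enzyme hydrolyses 80 uM 4-MU alpha-D-galactopyranoside over 20 min at RT. Activity is normalized to controls; AC50 comes from Hill-modelled concentration-response data.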

[20] = molecular target: Cytochrome P450 2C9 (Homo sapiens) (UniProt P11712); experiment: qHTS Assay for Inhibitors and Substrates of Cytochrome P450 2C9 (AID 883); settings: recombinant CYP2C9, luciferin-H luminescence, 60 min; series mostly up to 57.1 µM; also: potency is read from the fitted curve at half-maximal effect; nearly all actives have a fitted effect of over 60% in size
Method in brief: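 A luminogenic readout tracked human CYP2C9 (10nM) converting deoxyluciferin (100uM, at KM) in 25mM KPO4 during 60 min at 37C with regenerated NADPH. Values normalized to 57uM sulphaphenazole as complete inhibition.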

[21] = primary cells of rat origin unless noted
[22] = primary cells freshly taken from rat, solvent-only wells 0%, staurosporine 100% unless noted

Retinoic acid receptor RXR-alpha (Homo sapiens), sequence (P19793 whole entry, looked up): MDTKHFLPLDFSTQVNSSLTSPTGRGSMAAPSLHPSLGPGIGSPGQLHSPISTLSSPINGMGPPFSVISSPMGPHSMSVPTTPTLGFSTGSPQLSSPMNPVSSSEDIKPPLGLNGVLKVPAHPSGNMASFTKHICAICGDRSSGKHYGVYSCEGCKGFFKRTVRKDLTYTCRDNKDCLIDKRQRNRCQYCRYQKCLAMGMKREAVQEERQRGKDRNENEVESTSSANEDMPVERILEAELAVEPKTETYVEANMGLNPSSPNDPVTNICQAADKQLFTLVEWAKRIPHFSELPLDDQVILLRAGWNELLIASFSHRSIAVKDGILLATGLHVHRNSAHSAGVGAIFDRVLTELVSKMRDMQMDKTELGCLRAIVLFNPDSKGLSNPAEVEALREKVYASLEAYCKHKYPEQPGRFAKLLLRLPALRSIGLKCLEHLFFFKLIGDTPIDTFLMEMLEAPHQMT
Alpha-galactosidase (Coffea arabica), sequence (Q42656 whole entry, looked up): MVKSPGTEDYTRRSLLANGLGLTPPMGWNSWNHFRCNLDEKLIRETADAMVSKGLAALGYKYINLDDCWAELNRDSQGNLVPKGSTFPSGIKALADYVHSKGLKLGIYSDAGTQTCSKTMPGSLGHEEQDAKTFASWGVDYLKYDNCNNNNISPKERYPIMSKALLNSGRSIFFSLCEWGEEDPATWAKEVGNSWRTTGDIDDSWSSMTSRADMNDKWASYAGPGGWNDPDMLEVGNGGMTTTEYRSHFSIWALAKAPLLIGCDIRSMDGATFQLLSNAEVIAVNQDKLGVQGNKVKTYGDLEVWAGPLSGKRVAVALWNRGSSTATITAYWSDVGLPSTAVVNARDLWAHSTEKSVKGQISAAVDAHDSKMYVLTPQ
Pyruvate kinase (Leishmania mexicana), sequence (Q27686 2-499 E452W): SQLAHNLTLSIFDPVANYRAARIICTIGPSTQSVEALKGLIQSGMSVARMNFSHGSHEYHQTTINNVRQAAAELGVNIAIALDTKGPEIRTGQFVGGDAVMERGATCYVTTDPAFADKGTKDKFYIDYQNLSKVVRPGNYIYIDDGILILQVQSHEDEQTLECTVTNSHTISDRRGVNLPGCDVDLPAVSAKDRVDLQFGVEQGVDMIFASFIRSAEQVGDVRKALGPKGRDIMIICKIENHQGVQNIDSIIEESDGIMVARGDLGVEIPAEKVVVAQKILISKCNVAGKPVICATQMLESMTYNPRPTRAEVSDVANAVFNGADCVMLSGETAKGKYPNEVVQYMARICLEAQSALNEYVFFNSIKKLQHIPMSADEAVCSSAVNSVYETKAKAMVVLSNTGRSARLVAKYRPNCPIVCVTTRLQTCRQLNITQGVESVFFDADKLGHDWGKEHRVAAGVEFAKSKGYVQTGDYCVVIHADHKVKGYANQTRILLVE
Muscarinic acetylcholine receptor M1 (Rattus norvegicus), sequence (P08482 whole entry, looked up): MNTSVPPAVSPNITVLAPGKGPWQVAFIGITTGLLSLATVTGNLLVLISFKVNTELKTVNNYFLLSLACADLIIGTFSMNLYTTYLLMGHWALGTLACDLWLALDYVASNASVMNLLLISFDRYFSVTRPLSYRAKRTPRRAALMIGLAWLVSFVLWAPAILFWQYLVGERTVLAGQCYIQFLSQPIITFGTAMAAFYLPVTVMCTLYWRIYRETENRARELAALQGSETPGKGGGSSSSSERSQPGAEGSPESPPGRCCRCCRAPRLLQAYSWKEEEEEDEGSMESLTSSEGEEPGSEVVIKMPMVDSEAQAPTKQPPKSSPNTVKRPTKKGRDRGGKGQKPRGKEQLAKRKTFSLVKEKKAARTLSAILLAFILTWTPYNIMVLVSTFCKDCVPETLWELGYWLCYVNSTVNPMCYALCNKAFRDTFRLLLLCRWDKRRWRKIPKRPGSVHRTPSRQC
Guanine nucleotide-binding protein G(i) subunit alpha-1 (Homo sapiens), sequence (P63096 whole entry, looked up): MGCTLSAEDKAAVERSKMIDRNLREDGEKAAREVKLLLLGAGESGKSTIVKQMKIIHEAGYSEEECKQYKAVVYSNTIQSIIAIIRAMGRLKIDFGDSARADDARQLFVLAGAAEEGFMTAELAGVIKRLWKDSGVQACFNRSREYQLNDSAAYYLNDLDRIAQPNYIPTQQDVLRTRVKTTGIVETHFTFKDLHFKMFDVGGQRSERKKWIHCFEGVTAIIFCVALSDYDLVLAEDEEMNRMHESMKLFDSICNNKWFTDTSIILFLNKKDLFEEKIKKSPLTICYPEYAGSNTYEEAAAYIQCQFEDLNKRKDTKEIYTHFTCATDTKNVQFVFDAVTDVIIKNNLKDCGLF
Pyruvate kinase PKM (Homo sapiens), sequence (P14618 whole entry, looked up): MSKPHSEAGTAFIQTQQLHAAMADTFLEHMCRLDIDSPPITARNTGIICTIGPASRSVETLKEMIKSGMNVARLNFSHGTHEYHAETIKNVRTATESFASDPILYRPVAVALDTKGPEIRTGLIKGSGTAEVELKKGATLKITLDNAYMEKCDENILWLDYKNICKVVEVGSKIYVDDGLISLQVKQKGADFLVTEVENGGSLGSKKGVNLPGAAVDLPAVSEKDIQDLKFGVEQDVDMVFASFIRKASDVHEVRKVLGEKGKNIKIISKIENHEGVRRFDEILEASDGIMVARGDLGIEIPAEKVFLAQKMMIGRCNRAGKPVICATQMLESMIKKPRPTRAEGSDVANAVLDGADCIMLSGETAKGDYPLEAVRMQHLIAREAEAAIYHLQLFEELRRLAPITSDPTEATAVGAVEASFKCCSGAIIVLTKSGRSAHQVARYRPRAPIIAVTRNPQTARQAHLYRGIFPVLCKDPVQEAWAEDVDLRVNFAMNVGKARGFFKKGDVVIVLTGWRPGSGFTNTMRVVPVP
Cytochrome P450 2C9 (Homo sapiens), sequence (P11712 whole entry, looked up): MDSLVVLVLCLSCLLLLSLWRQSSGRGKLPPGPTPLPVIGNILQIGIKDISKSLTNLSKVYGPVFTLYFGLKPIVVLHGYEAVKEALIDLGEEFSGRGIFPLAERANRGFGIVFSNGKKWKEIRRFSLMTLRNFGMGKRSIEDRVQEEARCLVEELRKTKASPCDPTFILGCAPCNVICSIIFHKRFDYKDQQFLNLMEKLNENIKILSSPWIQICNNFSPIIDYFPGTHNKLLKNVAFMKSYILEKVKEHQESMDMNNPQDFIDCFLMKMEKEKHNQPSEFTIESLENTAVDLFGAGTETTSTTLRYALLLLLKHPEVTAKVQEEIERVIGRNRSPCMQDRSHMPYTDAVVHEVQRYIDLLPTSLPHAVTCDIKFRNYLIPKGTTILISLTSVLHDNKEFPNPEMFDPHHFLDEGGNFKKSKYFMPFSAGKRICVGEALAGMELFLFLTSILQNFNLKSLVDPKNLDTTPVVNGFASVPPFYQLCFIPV

ClC1=C(Cl)C2(Cl)C3C(Cl)C=CC3C1(Cl)C2(Cl)Cl (stereo unspecified)
inactive: Potency [1] > 92 µM | Potency [2] > 92 µM | Potency [3] | activity change, negative = cytotoxicity [4, 21] -2.85% | caspase-3 activation [5, 22] 2.29% | Potency [6] | outcome [7] | max response [8] -17.9% | activation [9] 1.8% | max response [10] -10.5% | max response [11] -13.7%

O=C(O)COc1ccc(Cl)cc1Cl
inactive: Potency [1] > 92 µM | Potency [2] > 92 µM | Potency [3] | activity change, negative = cytotoxicity [4] -12.8% | activity change, negative = cytotoxicity ([4]; primary cells of rat origin) -15.7% | caspase-3 activation [5] 4.86% | caspase-3 activation ([5]; primary cells freshly taken from rat, solvent-only wells 0%, staurosporine 100%) 3.32% | outcome [7] | max response [8] -3.05% [middle of 4 runs] | activation [9] -2.21% [middle of 4 runs] | max response [10] -0.488% [middle of 4 runs] | max response [11] 0.426% [middle of 4 runs]

C=CCc1ccc2c(c1)OCO2
inactive: Potency [1] > 92 µM | Potency [2] > 92 µM | Potency [3] | activity change, negative = cytotoxicity [4, 21] 1.52% [at 91.7 µM] | caspase-3 activation [5, 22] -2.37% [at 91.7 µM] | outcome [7] | max response [8] 33.4% | activation [9] -1.35% | max response [10] -4.7% | max response [11] -8.48%

CNC(=O)O/N=C/C(C)(C)SC
inactive: Potency [1] > 92 µM | Potency [2] > 92 µM | Potency [3] | activity change, negative = cytotoxicity [4, 21] -3.02% [at 91.7 µM] | caspase-3 activation [5, 22] -0.514% [at 91.7 µM] | Potency [6] | outcome [7] | max response [8] -10.4% and 16.3% and -14.6% | activation [9] -1.27% and -5.37% and -5.16% | max response [10] 2.17% and 5.56% | max response [11] -1.1% and -12.4% and -2.16%

c1ccc(N=Nc2ccccc2)cc1
inactive: Potency [1] > 92 µM | Potency [2] > 92 µM | Potency [3] | activity change, negative = cytotoxicity [4, 21] -6.36% | caspase-3 activation [5, 22] 1.95% | Potency [6] | outcome [7] | max response [8] -1.15% and 2.93% | activation [9] -2.32% and -5.83% | max response [10] -6.06% and -16.5% | max response [11] 1.24% and -11.6%

ClC1=C(Cl)C2(Cl)C3C4C=CC(C4)C3C1(Cl)C2(Cl)Cl (stereo unspecified)
inactive: Potency [1] > 92 µM | Potency [2] > 92 µM | Potency [3] | activity change, negative = cytotoxicity [4, 21] 4.94% [at 91.7 µM] | caspase-3 activation [5, 22] -0.505% [at 91.7 µM] | Potency [6] | outcome [7] | max response [8] -13.5% | activation [9] 0.0105% | max response [10] -5% | max response [11] -24.9%

CS(=N)(=O)CC[C@@H](N)C(=O)O (stereo partly specified)
inactive: outcome [12] | outcome [13] | Potency [14] | Potency [15] | outcome [16] | outcome [17] | outcome [18] | outcome [19]

COc1ccc2c(c1OC)C(=O)O[C@H]2[C@H]1c2cc3c(cc2CCN1C)OCO3
inactive: outcome [12] | Potency [14] | Potency [15] | outcome [17] | outcome [18] | outcome [19]
active: Potency [20] 3.98 µM
